Consider 9 molecules from PubChem BioAssay (NCATS).

SMILES strings stand for the structures. “And” between values parts separate entries of the source, which are not always exact repeats. Equal entries are not always repeated. Results filed as inconclusive are left out. The source made the active and inactive calls. Unless noted, calls follow the shape of the dose curve; as a rule, active = well fitted curve in the direction sought with a large enough effect; inconclusive = small, poorly fitted or top-dose-only effect, or another doubt; inactive = no such curve, though single readings can be large; an effect the other way counts as inactive or inconclusive.

Test [1] deals with Methanococcus maripaludis chaperonin (MmCpn) (UniProt Q6LX38). In words: High-Throughput Screening for Modulators of Cytosolic Chaperonin Activity: MmCpn Primary Screen (AID 488978).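 Also: 50 nM MmCpn enzyme hydrolysing 30 µM ATP at 37 °C; 0% is about no effect.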 A digest of the protocol: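 Steps: chaperonin 50 nM final; add compound, 5 min RT; start with ATP, 30 uM final; hold 10 min at 37C; add ADP Transcreener HTRF reagent, 5 min; read ex 320, em 590 and 665 nm.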
Chain of Methanococcus maripaludis chaperonin (MmCpn) (Q6LX38 1-543): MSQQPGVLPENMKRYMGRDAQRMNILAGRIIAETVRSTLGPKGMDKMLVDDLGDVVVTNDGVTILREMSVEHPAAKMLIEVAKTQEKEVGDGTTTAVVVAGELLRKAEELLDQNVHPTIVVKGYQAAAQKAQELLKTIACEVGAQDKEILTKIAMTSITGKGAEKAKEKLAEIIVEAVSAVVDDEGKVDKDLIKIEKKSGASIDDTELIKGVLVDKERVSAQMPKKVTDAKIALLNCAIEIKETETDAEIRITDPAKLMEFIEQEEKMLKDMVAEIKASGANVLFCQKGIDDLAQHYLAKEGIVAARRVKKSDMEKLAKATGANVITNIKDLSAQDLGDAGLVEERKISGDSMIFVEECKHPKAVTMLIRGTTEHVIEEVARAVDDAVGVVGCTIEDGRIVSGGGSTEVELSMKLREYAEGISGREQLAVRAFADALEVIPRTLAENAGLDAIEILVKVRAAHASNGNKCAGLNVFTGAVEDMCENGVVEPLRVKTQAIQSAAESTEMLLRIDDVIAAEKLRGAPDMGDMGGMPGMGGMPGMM

For test [2], the target named is Transient receptor potential cation channel subfamily V member 1 (Homo sapiens) (UniProt Q8NER1). The experiment in a line: HTS Assay for Compounds that Act as Enhancers of the Vanilloid Receptor 1 (AID 488979). Also: 0% is about no effect. A digest of the protocol: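 TRPV1 cells loaded with Fluo-8 calcium dye; compound added and Ca2+ signal (ex 480/em 520 nm) followed 3 min, then capsaicin at EC20 added and read 2 more min to detect enhancement.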
Chain of Transient receptor potential cation channel subfamily V member 1 (Homo sapiens) (Q8NER1 whole entry, looked up): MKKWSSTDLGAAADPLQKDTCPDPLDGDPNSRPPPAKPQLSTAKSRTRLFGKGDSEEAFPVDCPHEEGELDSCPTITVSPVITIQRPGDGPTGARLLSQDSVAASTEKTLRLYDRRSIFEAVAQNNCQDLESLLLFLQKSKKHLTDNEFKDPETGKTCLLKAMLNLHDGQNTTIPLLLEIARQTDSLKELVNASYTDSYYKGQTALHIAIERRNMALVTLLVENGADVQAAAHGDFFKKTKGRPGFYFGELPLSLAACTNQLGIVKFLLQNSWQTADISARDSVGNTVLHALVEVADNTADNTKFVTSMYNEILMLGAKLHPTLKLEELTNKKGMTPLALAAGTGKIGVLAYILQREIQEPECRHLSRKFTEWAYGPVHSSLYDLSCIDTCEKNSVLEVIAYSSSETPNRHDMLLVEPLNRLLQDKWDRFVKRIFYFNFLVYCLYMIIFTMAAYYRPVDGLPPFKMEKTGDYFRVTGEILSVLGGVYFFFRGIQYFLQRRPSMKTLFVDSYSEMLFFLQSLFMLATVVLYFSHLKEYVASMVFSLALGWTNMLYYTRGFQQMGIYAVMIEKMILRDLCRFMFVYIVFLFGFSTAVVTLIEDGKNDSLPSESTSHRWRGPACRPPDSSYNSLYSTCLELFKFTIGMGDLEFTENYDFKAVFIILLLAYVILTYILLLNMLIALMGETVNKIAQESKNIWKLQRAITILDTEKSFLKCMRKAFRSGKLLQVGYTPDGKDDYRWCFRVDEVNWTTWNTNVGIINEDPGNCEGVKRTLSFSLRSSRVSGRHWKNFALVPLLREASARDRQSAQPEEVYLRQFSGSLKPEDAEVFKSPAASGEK

The target in test [3] is Thyrotropin receptor (Homo sapiens) (UniProt P16473). The experiment in a line: qHTS Assay for Antagonists of the Thyroid Stimulating Hormone Receptor (AID 488980). Also: series mostly up to about 58 µM; 0% is about no effect. A digest of the protocol:
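Readout is cAMP by HTRF competition between cellular cAMP and cAMP-d2 for a cryptate-labelled antibody. Antagonism was assessed in TSHR-transfected HEK293 cells stimulated with 4 nM TSH (EC80, final) in the presence of RO 20-1724.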
A general note: In qHTS, concentration-response curves come from the screen itself.

Test [4] concerns the target D(1A) dopamine receptor (Homo sapiens) (UniProt P21728). In words: HTS Assay for Allosteric Agonists of the Human D1 Dopamine Receptor: Primary Screen for Agonists (AID 488981). Also: 0% is about no effect. A digest of the protocol:
(§1)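 Tetracycline-induced HEK293 Trex D1 cells with forced coupling to calcium, loaded with no-wash calcium dye; kinetic fluorescence read 180 s after compound addition for agonism, then a further 180 s after an EC20 dopamine challenge for potentiation.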

Test [5] has the same target. In words: HTS Assay for Allosteric Agonists of the Human D1 Dopamine Receptor: Primary Screen for Potentiators (AID 488982). Also: 0% is about no effect. A digest of the protocol:
as §1

Test [6] shares this target. The experiment in a line: HTS Assay for Allosteric Agonists of the Human D1 Dopamine Receptor: Primary Screen for Antagonists (AID 488983).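 Also: calcium flux response to an EC80 dopamine challenge measured with no-wash dye; % is scaled to controls: 0 for no effect and ±100 for the full control effect; nearly all actives have a fitted effect of over 65% in size.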 Summed up: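 Tetracycline-induced HEK293 T-REx D1 line, force-coupled to calcium flux, read with no-wash calcium dye. Compound added after 10 s baseline, read 180 s for agonism, then EC80 dopamine added and read a further 180 s.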

Test [7] is described as follows: Validation screen for small molecules that induce genotoxicity in human embryonic kidney (HEK293T) cells expressing luciferase-tagged ELG1 (AID 493106). Also: potency is read from the fitted curve at half-maximal effect. A digest of the protocol:
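HEK293T cells expressing luciferase-tagged ELG1, 2,000 cells/well, exposed to compound 16 hr at 37 °C, 5% CO2. Luciferase read after ONE-Glo, 30 min at room temperature; increased signal indicates genetic stress.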

In test [8] the target is ATPase family AAA domain-containing protein 5 (Homo sapiens) (UniProt Q96QE3). The experiment in a line: Validation screen for small molecules that inhibit ELG1-dependent DNA repair in human embryonic kidney (HEK293T) cells expressing luciferase-tagged ELG1 (AID 493107).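 Also: cells co-treated with the DNA-damaging agent 5-fluorouridine alongside compound; series mostly up to about 46 µM; % is scaled to controls: 0 for no effect and ±100 for the full control effect; inhibitors lower the ELG1-luciferase luminescence signal; nearly all actives have a fitted effect of over 70% in size.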 Summed up: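 HEK293T cells expressing luciferase-tagged ELG1, 2,000 per well, treated with 5-fluorouridine plus compound for 16 h at 37 C. ONE-Glo luminescence after 30 min at room temperature reports ELG1 reporter level.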
Chain of ATPase family AAA domain-containing protein 5 (Homo sapiens) (Q96QE3 whole entry, looked up, the tested form may be a part): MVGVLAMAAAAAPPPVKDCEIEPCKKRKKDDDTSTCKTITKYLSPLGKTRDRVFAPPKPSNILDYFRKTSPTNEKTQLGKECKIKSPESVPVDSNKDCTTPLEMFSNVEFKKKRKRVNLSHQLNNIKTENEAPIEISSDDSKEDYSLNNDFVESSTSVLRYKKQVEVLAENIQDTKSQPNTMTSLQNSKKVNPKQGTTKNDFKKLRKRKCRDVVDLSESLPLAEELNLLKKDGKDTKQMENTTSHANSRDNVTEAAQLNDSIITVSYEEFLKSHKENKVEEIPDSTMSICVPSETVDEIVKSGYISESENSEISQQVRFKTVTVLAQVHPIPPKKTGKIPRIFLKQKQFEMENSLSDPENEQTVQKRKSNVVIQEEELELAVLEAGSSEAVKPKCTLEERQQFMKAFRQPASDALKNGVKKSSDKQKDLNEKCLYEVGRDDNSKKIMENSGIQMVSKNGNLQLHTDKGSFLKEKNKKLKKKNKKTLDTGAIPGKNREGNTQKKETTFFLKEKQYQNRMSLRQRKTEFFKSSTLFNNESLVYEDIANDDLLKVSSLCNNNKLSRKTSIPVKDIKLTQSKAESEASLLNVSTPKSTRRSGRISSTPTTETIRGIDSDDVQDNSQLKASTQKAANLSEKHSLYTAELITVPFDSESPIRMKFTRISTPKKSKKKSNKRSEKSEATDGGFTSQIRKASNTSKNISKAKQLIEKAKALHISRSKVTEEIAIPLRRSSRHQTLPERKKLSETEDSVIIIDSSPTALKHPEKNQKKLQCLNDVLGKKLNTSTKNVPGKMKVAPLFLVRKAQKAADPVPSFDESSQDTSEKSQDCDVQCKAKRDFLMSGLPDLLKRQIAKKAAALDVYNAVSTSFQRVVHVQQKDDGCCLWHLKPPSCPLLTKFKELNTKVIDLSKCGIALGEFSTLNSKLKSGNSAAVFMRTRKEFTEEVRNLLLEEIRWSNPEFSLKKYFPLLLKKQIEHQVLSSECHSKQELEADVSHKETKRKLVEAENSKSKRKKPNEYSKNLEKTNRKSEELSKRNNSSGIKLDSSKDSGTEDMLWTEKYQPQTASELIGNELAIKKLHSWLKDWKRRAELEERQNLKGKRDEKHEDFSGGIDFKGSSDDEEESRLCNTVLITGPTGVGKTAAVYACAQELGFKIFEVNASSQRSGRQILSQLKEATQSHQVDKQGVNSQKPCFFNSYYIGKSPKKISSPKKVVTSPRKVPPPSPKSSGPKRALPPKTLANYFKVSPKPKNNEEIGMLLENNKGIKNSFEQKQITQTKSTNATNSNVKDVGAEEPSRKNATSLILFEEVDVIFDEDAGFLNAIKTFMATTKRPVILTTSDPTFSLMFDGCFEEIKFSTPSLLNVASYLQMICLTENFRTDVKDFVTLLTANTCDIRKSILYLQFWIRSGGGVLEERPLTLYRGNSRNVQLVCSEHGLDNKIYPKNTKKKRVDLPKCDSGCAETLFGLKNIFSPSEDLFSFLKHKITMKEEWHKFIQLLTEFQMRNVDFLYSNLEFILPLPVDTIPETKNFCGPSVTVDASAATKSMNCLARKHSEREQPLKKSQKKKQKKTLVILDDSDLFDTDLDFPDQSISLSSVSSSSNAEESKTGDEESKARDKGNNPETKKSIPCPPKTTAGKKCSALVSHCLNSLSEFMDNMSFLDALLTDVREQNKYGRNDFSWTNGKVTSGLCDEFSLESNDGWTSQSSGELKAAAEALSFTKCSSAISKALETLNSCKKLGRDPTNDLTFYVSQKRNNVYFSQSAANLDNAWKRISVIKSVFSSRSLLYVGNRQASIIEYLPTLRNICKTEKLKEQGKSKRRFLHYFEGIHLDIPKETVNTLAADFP

Test [9] is described as follows: Nrf2 qHTS screen for inhibitors: Validation (AID 493153; active = well fitted inhibition curve with a large enough effect in the main read-out, with a control signal flat, not every such curve was filed as active). Conditions: viability change: measured here: cytotoxicity max response. Summed up:
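A549 cells carrying ARE-firefly luciferase reporter, 5000 cells/well in 5% FBS OPTI-MEM, treated with compound over a concentration series for 18-24 h at 37 C. Luciferase luminescence gave Nrf2 activity; CellTiter-Fluor fluorescence gave viability.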

The nature of test [10]: qHTS for Inhibitors of Cell Surface uPA Generation: Validation Assay (AID 493164). Also: 0% is about no effect. A digest of the protocol:
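RAW 264.7 cells (4000/well) were plated overnight, then exposed for 18 h at 37 C, 5% CO2 to compounds in a 7-point 1:5 titration (2.45 nM–38.3 uM final). Intracellular ATP was read by ATP-Lite luminescence.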

Test [11] deals with Galactokinase (Homo sapiens) (UniProt P51570). In words: qHTS Validation Assay for Inhibitors of Human Galactokinase (GALK) (AID 493189). Also: 0% is about no effect. Summed up:
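5 nM GALK / 100 uM galactose / 35 uM ATP, 20 mM HEPES pH8.0, 5 mM MgCl2, 60 mM NaCl, 1 mM DTT, 0.01% BSA (final). RT 1 h; Kinase-Glo Plus luminescence.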

Test [12] is described as follows: Validation screen for small molecules that induce DNA re-replication in SW480 colon adenocarcinoma cells (AID 504364). Also: 0% is about no effect. A digest of the protocol:
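SW480 cells (250/well) exposed 48 h at 37 C, 5% CO2, then Hoechst-stained 40 min. Nuclear DNA content imaged by fluorescence scanning (405 nm excitation, 500-530 nm emission); re-replication scored as increased nuclei with elevated intensity.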

For test [13], the target named is Peptidyl-prolyl cis-trans isomerase NIMA-interacting 1 (Homo sapiens) (UniProt Q13526). In words: qHTS Validation Assay to Find Inhibitors of Pin1 (AID 504536; active = well fitted inhibition curve with a large enough effect in the polarisation, with a control signal flat, not every such curve was filed as active; the % refers to the polarisation;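 also: 0% = full Pin1 enzyme wells and -100% = no-enzyme wells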). Summed up:
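Fluorescence polarization competition: compounds (titration) displace HiFluor-488-labeled Pin1-1b peptide from Pin1 (0.3 uM final) in pH 7.5 HEPES buffer with DTT, 10 min at room temperature; %Activity normalized to no-enzyme wells, curves fitted.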

The target in test [14] is Phosphoglycerate kinase, glycosomal (Trypanosoma brucei brucei) (UniProt P07378). In words: qHTS Validation Assay to Find Inhibitors of Phosphoglycerate Kinase (AID 504547).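 Also: control wells lack PGK and mark full inhibition.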 A digest of the protocol:
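PGK activity was coupled to GAPDH (100nM final), which generates the unstable substrate 1,3-bisphosphoglycerate in-well. Reactions ran 60 minutes at room temperature in 100mM TEA pH 7.6, 5mM MgCl2, 0.01% Tween-20, then Kinase-Glo Plus luminescence was read.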

In test [15] the target is phosphoglycerate mutase (Leishmania major) (UniProt Q4Q090). In words: qHTS Validation Assay to Find Inhibitors of Phosphoglycerate Mutase (AID 504548).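 Also: end-point luminescence from Kinase-GloPlus after the PGAM reaction; series mostly up to about 58 µM; % is scaled to controls: 0 for no effect and ±100 for the full control effect.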 A digest of the protocol: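 L. major PGAM (1.25nM final) was added to substrate buffer and pinned compound, incubated 45 minutes at room temperature, then Kinase-GloPlus added; luminescence read after 10 minutes. Buffer: 100 mM TEA pH 7.6, 5 mM MgCl2, 0.01% Tween-20.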

Test [16] addresses Ubiquitin carboxyl-terminal hydrolase 1 (Homo sapiens) (UniProt O94782). In words: Inhibitors of USP1/UAF1: Pilot qHTS (AID 504865).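 Also: rhodamine fluorescence freed from ubiquitin-rhodamine substrate followed over time; top concentration of the series differs between compounds; % is scaled to controls: 0 for no effect and ±100 for the full control effect; nearly all actives have a fitted effect of over 35% in size.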 A digest of the protocol:
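In 50mM HEPES pH 7.8 containing 0.5mM EDTA, 1mM TCEP, 0.1 mg/ml BSA and 0.01% Tween-20, 1nM USP1/UAF1 is exposed to compound for 15 min, then Ub-Rho (150nM final) is added and fluorescence is read over time.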

Test [17] in a line: qHTS for Inhibitors of ATXN expression: Validation of Cytotoxic Assay (AID 588349). Also: potency is read from the fitted curve at half-maximal effect. Summed up:
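HEK293 cells treated with titrated compound for 72 hr at 37 degrees C; viability read as intracellular ATP by CellTiter Glo luminescence.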

In test [18] the target is Thyrotropin-releasing hormone receptor (Homo sapiens) (UniProt P34981). The experiment in a line: qHTS for Small Molecule Agonists and Allosteric Enhancers of Human TRH Receptor: Validation Screen for Agonists (AID 493127;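 active = calcium activation more than 3 SD above the typical response in the agonist read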; also: 0% is about no effect). Conditions: TRH receptor agonist cell assay; at 2 µM; stronger effect = higher value. Summed up:
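TRHR cells loaded with fluo-8 calcium dye; FDSS kinetic fluorescence (Ex 480/Em 530) read at 1 s/cycle after 23 nL compound addition. Agonist-mode calcium response recorded before the 10 nM TRH (EC20) addition.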

Test [19] addresses ATP-dependent 6-phosphofructokinase (Trypanosoma brucei brucei) (UniProt O15648). The experiment in a line: qHTS Assay to Find Inhibitors of T. brucei phosphofructokinase: hit validation (AID 492961).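 Also: luminescence reports ADP formed as PFK phosphorylates fructose-6-phosphate with ATP; series mostly up to about 51 µM; % is scaled to controls: 0 for no effect and ±100 for the full control effect.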 A digest of the protocol: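 Inhibition of parasite PFK is measured as reduced ADP formation, quantified via luciferase after ATP depletion. Assay used 0.1 mM ATP, 0.5 mM F6P, 1.25 nM enzyme, 45 min incubation.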

The target in test [20] is DNA dC->dU-editing enzyme APOBEC-3G (Homo sapiens) (UniProt Q9HC16). The experiment in a line: qHTS for inhibitors of Vif-A3G interactions: Validation (AID 588379). Also: 0% is about no effect. Summed up: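 HeLa cells stably expressing Vif and A3G-eYFP, 700 cells/well, incubated overnight at 37 deg C, then exposed to compound overnight at 37 deg C. Inhibition of Vif-mediated degradation read as increased yellow fluorescence (Ex 488/Em 500-530) by laser-scanning cytometry.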

Chain of Galactokinase (Homo sapiens) (P51570 whole entry, looked up): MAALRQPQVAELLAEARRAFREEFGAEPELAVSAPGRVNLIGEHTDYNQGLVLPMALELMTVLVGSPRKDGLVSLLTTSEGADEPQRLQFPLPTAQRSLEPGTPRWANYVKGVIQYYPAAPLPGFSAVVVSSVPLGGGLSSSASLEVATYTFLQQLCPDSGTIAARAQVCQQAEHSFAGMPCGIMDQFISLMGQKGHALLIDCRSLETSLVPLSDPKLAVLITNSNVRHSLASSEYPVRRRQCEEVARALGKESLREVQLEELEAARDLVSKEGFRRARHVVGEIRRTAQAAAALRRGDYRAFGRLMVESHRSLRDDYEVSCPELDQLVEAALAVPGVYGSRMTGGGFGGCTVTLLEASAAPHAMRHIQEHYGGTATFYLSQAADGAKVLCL
Chain of Thyrotropin receptor (Homo sapiens) (P16473 whole entry, looked up): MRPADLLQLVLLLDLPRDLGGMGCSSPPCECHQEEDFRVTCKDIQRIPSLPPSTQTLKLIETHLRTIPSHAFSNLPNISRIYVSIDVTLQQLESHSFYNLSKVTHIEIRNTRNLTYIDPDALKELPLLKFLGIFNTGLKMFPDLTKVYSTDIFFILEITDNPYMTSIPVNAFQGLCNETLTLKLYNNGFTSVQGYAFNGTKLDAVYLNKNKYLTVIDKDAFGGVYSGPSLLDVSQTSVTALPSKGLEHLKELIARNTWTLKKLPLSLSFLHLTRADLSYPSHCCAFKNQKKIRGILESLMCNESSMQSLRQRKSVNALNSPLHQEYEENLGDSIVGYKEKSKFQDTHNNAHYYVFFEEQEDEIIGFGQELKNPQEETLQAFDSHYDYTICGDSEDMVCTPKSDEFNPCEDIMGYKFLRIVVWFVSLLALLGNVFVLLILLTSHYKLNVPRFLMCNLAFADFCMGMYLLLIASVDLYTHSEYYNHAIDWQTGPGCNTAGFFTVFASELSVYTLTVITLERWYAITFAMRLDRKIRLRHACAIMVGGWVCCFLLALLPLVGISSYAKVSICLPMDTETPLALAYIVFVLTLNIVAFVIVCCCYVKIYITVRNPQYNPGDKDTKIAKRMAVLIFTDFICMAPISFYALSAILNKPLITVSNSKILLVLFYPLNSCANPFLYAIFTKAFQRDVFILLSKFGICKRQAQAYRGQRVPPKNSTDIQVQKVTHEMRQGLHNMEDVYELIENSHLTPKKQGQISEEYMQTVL
Chain of Phosphoglycerate kinase, glycosomal (Trypanosoma brucei brucei) (P07378 whole entry, looked up): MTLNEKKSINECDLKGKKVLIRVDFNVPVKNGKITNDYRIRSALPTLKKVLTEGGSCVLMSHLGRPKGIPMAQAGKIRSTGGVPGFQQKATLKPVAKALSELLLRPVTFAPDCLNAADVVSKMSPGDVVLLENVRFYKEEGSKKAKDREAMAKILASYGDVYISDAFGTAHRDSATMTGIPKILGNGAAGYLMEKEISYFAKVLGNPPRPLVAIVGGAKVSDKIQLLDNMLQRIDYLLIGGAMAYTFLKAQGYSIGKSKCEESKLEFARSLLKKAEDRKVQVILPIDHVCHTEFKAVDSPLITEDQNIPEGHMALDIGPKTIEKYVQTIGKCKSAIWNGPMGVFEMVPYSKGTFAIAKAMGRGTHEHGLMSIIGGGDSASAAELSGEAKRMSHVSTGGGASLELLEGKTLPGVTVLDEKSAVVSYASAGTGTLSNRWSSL
Chain of Peptidyl-prolyl cis-trans isomerase NIMA-interacting 1 (Homo sapiens) (Q13526 whole entry, looked up): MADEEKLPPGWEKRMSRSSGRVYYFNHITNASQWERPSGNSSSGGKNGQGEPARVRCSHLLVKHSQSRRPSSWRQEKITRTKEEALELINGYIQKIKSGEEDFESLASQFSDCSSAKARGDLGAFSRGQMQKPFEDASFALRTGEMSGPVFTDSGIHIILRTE

`CCCNC(=O)NS(=O)(=O)c1ccc(Cl)cc1`: the call in test [1], in test [2], in [3], in [4], in test [5] and in test [8] was inactive. Besides, the molecule was classed as inactive in test [9], in test [10], in test [11], in test [12], in test [13] and in test [14]. For the same molecule, in test [15], the result was inactive. Besides, the Potency entry in [6], in test [7], in [16] and in test [17] was “inactive” each time. Moreover, in test [9], the viability change is -0.767%.

For the molecule `CC(=O)c1ccc(S(=O)(=O)NC(=O)NC2CCCCC2)cc1`, the molecule was called inactive in test [1], in test [2], in test [3], in test [4], in test [5] and in test [8]. Moreover, the result in test [9], in test [10], in test [11], in test [12], in test [13] and in [14] was inactive. Besides, in [15], the molecule was classed as inactive. Besides, the Potency result in test [6], in [7], in test [16] and in [17] was “inactive” throughout. Further, the activation in [18] is 0.188% (inactive). Moreover, the viability change in test [9] stood at 1.61%.

Consider `O=C1NCC2(CCN(CCc3ccccc3)CC2)O1`, for which the result in [1], in test [2], in test [3], in [4], in test [5] and in test [19] was inactive. Further, the result in test [8], in test [9], in [10], in [11], in test [12] and in test [13] was inactive. Moreover, the outcome in test [14] and in test [15] was inactive. Also, the Potency entry in test [6], in [16] and in [17] was “inactive” throughout. For the same molecule, in [18], the activation is 0.562% (inactive). The viability change in test [9] was 1.8%.

Regarding `CCN(CC)CCNC(=O)c1ccc(N)cc1`, the call in test [1], in test [3], in [4], in test [5], in [8] and in [9] was inactive. Besides, the call in test [10], in test [11], in test [12], in test [14] and in [15] was inactive. Further, the Potency result in test [6], in test [7] and in [17] was “inactive” in each case. The viability change in [9] is -14%.

For the molecule `NC(N)=Nc1nc(CSCC/C(N)=N/S(N)(=O)=O)cs1`, the result in test [1], in test [2], in test [4], in test [5], in [8] and in test [9] was inactive. Besides, the result in test [10], in [11], in test [12], in test [13], in test [14] and in test [15] was inactive. The Potency entry in test [6], in test [7], in test [16] and in [17] was “inactive” in each case. For the same molecule, in [9], the viability change is -0.651%.

On to `O=C1NC(=O)C(c2ccccc2)(c2ccccc2)N1`, for which the molecule was classed as inactive in [1], in test [2], in test [3], in test [4], in [5] and in test [8]. Moreover, the outcome in test [9], in test [10], in test [11], in [12], in [13] and in test [14] was inactive. Besides, in test [15], the outcome was inactive. In addition, the Potency entry in [6], in test [7], in test [16] and in test [17] was “inactive” in each case. Moreover, the activation in [18] was 0.438% (inactive). Moreover, the viability change in test [9] is -3.24%.

Regarding `O=c1c(-c2ccc(O)cc2)coc2cc(O)ccc12`, the molecule was called inactive in [1], in test [2], in test [3], in test [4], in test [5] and in test [9]. In addition, the result in test [10], in test [11], in test [12], in test [13], in test [14] and in test [15] was inactive. For the same molecule, the molecule was called inactive in test [20]. The Potency result in test [6], in test [16] and in test [17] was “inactive” in each case. The Potency in [7] was 20.6 µM (active). For the same molecule, the viability change in test [9] is 1.29%.

Regarding `CC1=C(/C=C/C(C)=C/C=C/C(C)=C/C(=O)Nc2ccc(O)cc2)C(C)(C)CCC1`, the call in test [1], in test [3], in [4], in test [19], in test [10] and in test [11] was inactive. Moreover, the outcome in test [12], in test [13], in test [14] and in test [15] was inactive. For the same molecule, the Potency result in [7] and in [16] was “inactive” throughout. The activation in [18] was -0.438% (inactive). In addition, in [17], the Potency is 31.6 µM (active).

On to `C[N+](C)(C)CCCCCC[N+](C)(C)C`, for which the molecule was called inactive in test [1], in test [2], in test [4], in test [5], in [19] and in test [8]. The call in test [9], in test [10], in test [11], in test [12], in test [13] and in test [14] was inactive. The result in test [15] was inactive. Moreover, the Potency entry in test [6], in [7], in [16] and in test [17] was “inactive” each time. Moreover, the activation in test [18] was 0.625% (inactive) and 0.562% (inactive). Further, the viability change in [9] was -1.95% and 3.05%.
